# Target: T1, Serine/threonine-protein kinase Nek9 (Homo sapiens) (UniProt Q8TD19);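 further: each value is a mean percent inhibition of NEK9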
# T1 sequence (whole entry): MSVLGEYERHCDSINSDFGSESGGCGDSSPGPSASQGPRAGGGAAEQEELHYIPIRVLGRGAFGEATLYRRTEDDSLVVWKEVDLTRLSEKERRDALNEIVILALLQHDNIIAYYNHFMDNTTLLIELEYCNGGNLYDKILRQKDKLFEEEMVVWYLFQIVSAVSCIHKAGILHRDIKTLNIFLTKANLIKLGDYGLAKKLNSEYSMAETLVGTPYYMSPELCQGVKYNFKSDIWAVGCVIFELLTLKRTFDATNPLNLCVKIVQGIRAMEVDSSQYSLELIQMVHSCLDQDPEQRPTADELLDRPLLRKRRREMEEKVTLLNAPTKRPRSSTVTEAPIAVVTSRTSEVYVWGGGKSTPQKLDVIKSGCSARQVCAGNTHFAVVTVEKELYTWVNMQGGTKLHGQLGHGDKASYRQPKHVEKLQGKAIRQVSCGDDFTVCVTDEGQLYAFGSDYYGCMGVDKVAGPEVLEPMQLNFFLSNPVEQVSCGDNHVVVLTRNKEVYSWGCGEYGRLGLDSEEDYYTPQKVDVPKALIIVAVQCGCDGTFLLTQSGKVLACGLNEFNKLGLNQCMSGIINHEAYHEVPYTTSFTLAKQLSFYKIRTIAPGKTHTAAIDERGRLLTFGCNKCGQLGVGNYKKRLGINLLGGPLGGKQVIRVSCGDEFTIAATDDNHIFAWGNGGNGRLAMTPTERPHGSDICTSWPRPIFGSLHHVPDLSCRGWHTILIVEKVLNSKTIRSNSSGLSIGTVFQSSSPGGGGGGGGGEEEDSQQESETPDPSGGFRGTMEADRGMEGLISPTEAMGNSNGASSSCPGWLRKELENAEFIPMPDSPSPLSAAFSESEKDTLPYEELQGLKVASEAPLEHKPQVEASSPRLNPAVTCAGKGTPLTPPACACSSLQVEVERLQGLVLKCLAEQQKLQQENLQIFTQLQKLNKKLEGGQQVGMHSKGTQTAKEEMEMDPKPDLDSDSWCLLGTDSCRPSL
# Conditions: at 1 µM
row,Compound,inhibition [%]
1,CC(=O)Nc1cccc(C#Cc2cncnc2Nc2ccc(OCc3cccc(F)c3)c(Cl)c2)n1,2.5
2,O=C1NC(=O)C(c2ccccc2Cl)=C1Nc1cccc(O)c1,-5.12
3,COc1ccc2cc(-c3c(-c4ccncc4)nc(-c4ccc([S+](C)[O-])cc4)n3C)ccc2c1 (stereo unspecified),0.29
4,NS(=O)(=O)c1ccc(N/N=C2\C(=O)Nc3ccc(C(=O)NCCc4c[nH]cn4)cc32)cc1,10.4
5,CCCN1CCC=C(c2ccc(Nc3nc(Nc4ccccc4C(N)=O)c4cc[nH]c4n3)c(C)c2)C1,7.97
6,CCn1c(-c2nonc2N)nc2cnc(Oc3cccc(NC(=O)c4ccc(OCCN5CCOCC5)cc4)c3)cc21,17
7,CC1=C(C(=O)Nc2ccc3[nH]ncc3c2)C(c2ccc3ccccc3c2)CC(=O)N1 (stereo unspecified),2.05
8,COc1cc(C)c(NC(=O)CN(C)C)cc1Nc1nc(Nc2cccc(F)c2C(N)=O)c2cc[nH]c2n1,2.11
9,CN1CCC(C(=O)Nc2n[nH]c3nnc(-c4ccccc4)cc23)CC1,19.2
10,CCN1CCC(CC(=O)Nc2n[nH]c3nc(-c4cccs4)c(Br)cc23)CC1,0.2
11,Nc1nc(-c2ccccn2)c(-c2ccc3ncccc3n2)s1,6.84
12,[O-][S+]1CCN(Cc2ccc(-c3ccc4ncnc(Nc5ccc(OCc6ccccc6)c(F)c5)c4c3)o2)CC1,4.38
13,N#Cc1c(NC(=O)c2cccc3ccccc23)sc2c1CCCC2,4.88
14,COC(=O)Nc1nc2cc(Oc3cccc(NC(=O)Nc4cc(C(F)(F)F)ccc4F)c3)ccc2[nH]1,0.95
15,O=C1NC(=O)C(c2ccc(Cl)cc2)=C1Nc1ccc(Cl)c(C(=O)O)c1,-2.24
16,COc1cc2ncn(-c3cc(OCc4ccccc4C(F)(F)F)c(C(N)=O)s3)c2cc1OC,58.7
17,Nc1ncnc2occ(-c3ccc(NC(=O)Nc4cccc(C(F)(F)F)c4)cc3)c12,17.9

row,Compound,inhibition [%]
1,CNC(=O)c1cncc(/C=C/c2c(Cl)cccc2Cl)c1,5.75
2,COc1ccc(-c2ccncc2)cc1C(N)=O,2.67
3,NCc1ccc(-c2nc(-c3ccc(Cl)c(O)c3)c(-c3ccncc3)[nH]2)cc1,-0.05
4,Fc1cccc(COc2ccc(Nc3ncnc4cc(-c5ccc[nH]5)sc34)cc2Cl)c1,9.08
5,Cc1ccc(NC(=O)c2ccnc(N3CCCC3)c2)cc1-c1ccc(C(=O)NCC2CC2)cc1,6.52
6,Cc1cc(O)cc(C)c1/C=C/c1cncc(-c2nn[nH]n2)c1,8.64
7,COc1ccccc1Nc1ncc(-c2ccccc2)o1,5.41
8,CS(=O)(=O)CCNCc1ccc(-c2ccc3ncnc(Nc4ccc(OCc5ccccc5)c(Cl)c4)c3c2)o1,4.02
9,CS(=O)(=O)Nc1ccc(N/C=C2\C(=O)Nc3ccccc32)cc1,9.7
10,COc1cc2ncn(-c3cc(O[C@@H](C)c4ccccc4Cl)c(C(N)=O)s3)c2cc1OC,38.4
11,COc1cc2ncn(-c3cc(O[C@H](C)c4ccccc4Cl)c(C(N)=O)s3)c2cc1OC,91.6
12,NC(=O)c1ccc(-c2nc(-c3ccccn3)c(-c3ccc4c(c3)OCO4)[nH]2)cc1,6.43
13,O=C1Nc2ccc(C(=O)c3ccco3)cc2C1=Cc1cc(Cl)c(O)c(Cl)c1,5.76
14,COC(=O)Nc1nc2cc(Oc3ccc(NC(=O)Nc4cccc(C(=O)O)c4)cc3)ccc2[nH]1,1.76
15,COc1cc(C=NNc2ncnc3c2cnn3-c2ccccc2)ccc1O,1.08
16,COc1ccc(COc2ccc(Cc3cnc(N)nc3N)cc2OC)cc1,-4.1
17,NS(=O)(=O)c1cccc(-c2ccc3c(NC(=O)C4CC4)n[nH]c3c2)c1,2.04

# Target: Serine/threonine-protein kinase PLK1 (Homo sapiens) (UniProt P53350);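 further: reported values are mean PLK1 inhibition, measured as part of the GSK PKIS profiling set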
# Conditions: at 0.1 µM
# Serine/threonine-protein kinase PLK1 (Homo sapiens), sequence (P53350 whole entry): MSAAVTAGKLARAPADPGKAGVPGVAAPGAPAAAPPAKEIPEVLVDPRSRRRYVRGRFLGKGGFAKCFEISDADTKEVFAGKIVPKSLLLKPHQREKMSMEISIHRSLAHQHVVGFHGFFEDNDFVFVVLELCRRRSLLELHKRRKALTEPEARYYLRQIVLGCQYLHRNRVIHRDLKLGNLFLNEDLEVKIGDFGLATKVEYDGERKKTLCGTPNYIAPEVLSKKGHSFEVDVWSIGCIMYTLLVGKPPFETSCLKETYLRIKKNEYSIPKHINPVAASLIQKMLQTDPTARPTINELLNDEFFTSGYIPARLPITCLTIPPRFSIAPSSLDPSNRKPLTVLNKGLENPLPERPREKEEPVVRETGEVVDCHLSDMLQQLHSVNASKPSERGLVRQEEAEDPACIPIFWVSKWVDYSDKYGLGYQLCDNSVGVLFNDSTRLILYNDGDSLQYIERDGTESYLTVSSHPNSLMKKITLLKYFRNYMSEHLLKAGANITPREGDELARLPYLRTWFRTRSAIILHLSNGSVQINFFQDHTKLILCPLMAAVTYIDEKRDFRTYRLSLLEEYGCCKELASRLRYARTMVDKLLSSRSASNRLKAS
row,Compound,inhibition [%]
1,CC(=O)Nc1cccc(C#Cc2cncnc2Nc2ccc(OCc3cccc(F)c3)c(Cl)c2)n1,-3.77
2,O=C1NC(=O)C(c2ccccc2Cl)=C1Nc1cccc(O)c1,3.44
3,COc1ccc2cc(-c3c(-c4ccncc4)nc(-c4ccc([S+](C)[O-])cc4)n3C)ccc2c1 (stereo unspecified),1.98
4,NS(=O)(=O)c1ccc(N/N=C2\C(=O)Nc3ccc(C(=O)NCCc4c[nH]cn4)cc32)cc1,5.66
5,CCCN1CCC=C(c2ccc(Nc3nc(Nc4ccccc4C(N)=O)c4cc[nH]c4n3)c(C)c2)C1,13.9
6,CCn1c(-c2nonc2N)nc2cnc(Oc3cccc(NC(=O)c4ccc(OCCN5CCOCC5)cc4)c3)cc21,4.54
7,CC1=C(C(=O)Nc2ccc3[nH]ncc3c2)C(c2ccc3ccccc3c2)CC(=O)N1 (stereo unspecified),2.98
8,COc1cc(C)c(NC(=O)CN(C)C)cc1Nc1nc(Nc2cccc(F)c2C(N)=O)c2cc[nH]c2n1,70.5
9,CN1CCC(C(=O)Nc2n[nH]c3nnc(-c4ccccc4)cc23)CC1,6.37
10,CCN1CCC(CC(=O)Nc2n[nH]c3nc(-c4cccs4)c(Br)cc23)CC1,-3.36
11,Nc1nc(-c2ccccn2)c(-c2ccc3ncccc3n2)s1,2.47
12,[O-][S+]1CCN(Cc2ccc(-c3ccc4ncnc(Nc5ccc(OCc6ccccc6)c(F)c5)c4c3)o2)CC1,2.17
13,N#Cc1c(NC(=O)c2cccc3ccccc23)sc2c1CCCC2,3.77
14,COC(=O)Nc1nc2cc(Oc3cccc(NC(=O)Nc4cc(C(F)(F)F)ccc4F)c3)ccc2[nH]1,1.57
15,O=C1NC(=O)C(c2ccc(Cl)cc2)=C1Nc1ccc(Cl)c(C(=O)O)c1,-1.32
16,COc1cc2ncn(-c3cc(OCc4ccccc4C(F)(F)F)c(C(N)=O)s3)c2cc1OC,93.4

row,Compound,inhibition [%]
1,Nc1ncnc2occ(-c3ccc(NC(=O)Nc4cccc(C(F)(F)F)c4)cc3)c12,4.84
2,CNC(=O)c1cncc(/C=C/c2c(Cl)cccc2Cl)c1,3.89
3,COc1ccc(-c2ccncc2)cc1C(N)=O,5.64
4,NCc1ccc(-c2nc(-c3ccc(Cl)c(O)c3)c(-c3ccncc3)[nH]2)cc1,4.25
5,Fc1cccc(COc2ccc(Nc3ncnc4cc(-c5ccc[nH]5)sc34)cc2Cl)c1,3.81
6,Cc1ccc(NC(=O)c2ccnc(N3CCCC3)c2)cc1-c1ccc(C(=O)NCC2CC2)cc1,3.7
7,Cc1cc(O)cc(C)c1/C=C/c1cncc(-c2nn[nH]n2)c1,3.41
8,COc1ccccc1Nc1ncc(-c2ccccc2)o1,4.91
9,CS(=O)(=O)CCNCc1ccc(-c2ccc3ncnc(Nc4ccc(OCc5ccccc5)c(Cl)c4)c3c2)o1,2.44
10,CS(=O)(=O)Nc1ccc(N/C=C2\C(=O)Nc3ccccc32)cc1,-2.87
11,NC(=O)c1ccc(-c2nc(-c3ccccn3)c(-c3ccc4c(c3)OCO4)[nH]2)cc1,5.18
12,O=C1Nc2ccc(C(=O)c3ccco3)cc2C1=Cc1cc(Cl)c(O)c(Cl)c1,9.81
13,COC(=O)Nc1nc2cc(Oc3ccc(NC(=O)Nc4cccc(C(=O)O)c4)cc3)ccc2[nH]1,0.16
14,COc1cc(C=NNc2ncnc3c2cnn3-c2ccccc2)ccc1O,2.41
15,COc1ccc(COc2ccc(Cc3cnc(N)nc3N)cc2OC)cc1,0.21
16,NS(=O)(=O)c1cccc(-c2ccc3c(NC(=O)C4CC4)n[nH]c3c2)c1,0.99

# — ChEMBL document CHEMBL1961873, “Compounds: GSK PKIS; Assays: Nanosyn kinase panel” (2012)
